Results taken from PubChem BioAssay (EPA / NIEHS).
Values joined by “and” are separate entries in the source; they are usually repeats but may differ in a detail not shown here. Identical values can stand only once. The source holds several records for some structures; these can differ, active in one and inactive in another. Active and inactive are the calls of the source. The calls were made as follows: active = hit-call score of the fitted dose curve at least 0.9, where 1 is the maximum; inactive = score below 0.9.

How the values were obtained:
[1] = APR_HepG2_NuclearSize_72hr: Apredica 72-hour HepG2 Assay for Nuclear Size (AID 2282925); details: high-content imaging, actives raise or lower the signal
Summary of the method: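 Read-out: nuclear diameter from Hoechst 33342 images (ArrayScan, 20x, six fields/well), via cell-cycle image analysis. HepG2 were dosed 0.39–200 uM for 72 hr in 0.5% DMSO. Bidirectional fit relative to DMSO.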

[2] = ATG_CRE_CIS: Attagene CIS-FACTORIAL HepG2 Assay for human cAMP Responsive Element (CRE) binding protein 3 (AID 2282926); details: HepG2 CRE cis-reporter, Attagene multiplexed mRNA; actives raise or lower the signal
Summary of the method: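 Cells carrying cis-regulated reporter constructs respond through their own endogenous factors. After 24 h treatment, RNA is reverse-transcribed, amplified, labelled and sized by capillary electrophoresis; up- and down-regulation are both scored against vehicle.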

[3] = molecular target: CCAAT/enhancer-binding protein beta (Homo sapiens) (UniProt P17676); assay: ATG_C_EBP_CIS: Attagene CIS-FACTORIAL HepG2 Assay for human CCAAT/Enhancer Binding Protein (C/EBP) beta (AID 2282927); details: HepG2 Attagene cis-factorial transcription factor reporter; actives raise or lower the signal
Summary of the method: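 HepG2, transient MRTU transfection, 24 h treatment. RT-PCR plus CE fluorescence; DMSO negative control, bidirectional fit.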

[4] = ATG_CMV_CIS: Attagene CIS-FACTORIAL HepG2 Assay for human CMV (Internal Marker) (AID 2282928); details: HepG2 CMV promoter reporter, transcription factor profiling; actives raise or lower the signal;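 also: endpoint acts as a background internal control marker rather than a target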
Summary of the method: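 Bidirectional fits against DMSO are applied to reporter mRNA, read by RT-PCR with capillary electrophoresis, from HepG2 cells exposed 24 h. The endpoint serves as an internal CMV background marker within the cis-factorial reporter panel.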

[5] = ATG_DR4_LXR_CIS: Attagene CIS-FACTORIAL HepG2 Assay for human Liver X Receptor (LXR), DR4 submotif (AID 2282929); details: HepG2 Attagene DR4 cis-reporter, mRNA transcription; actives raise or lower the signal
Summary of the method: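 HepG2 cells transiently transfected with cis-promoter-driven multiplexed reporter units (DR4 element) were dosed for 24 h. Reporter mRNA was quantified by RT-PCR, fluorescent primer extension, HpaI digestion and capillary electrophoresis; bidirectional fitting versus DMSO baseline.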

[6] = molecular target: Aryl hydrocarbon receptor (Homo sapiens) (UniProt P35869); assay: ATG_Ahr_CIS: Attagene CIS-FACTORIAL HepG2 Assay for human Aryl Hydrocarbon Receptor (Ahr) (AID 2282930); details: HepG2 AhR cis-factorial reporter transcription; actives raise or lower the signal
Summary of the method: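 Endogenous factor activity is tracked through cis-promoter reporter units transfected into HepG2 cells. Transcript levels at 24 h are read by fluorescent RT-PCR and capillary electrophoresis, with activity in either direction scored relative to DMSO.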

[7] = ATG_AP_1_CIS: Attagene CIS-FACTORIAL HepG2 Assay for human Activator Protein 1 (AP-1) (AID 2282931); details: HepG2 Attagene cis-factorial AP-1 reporter mRNA; actives raise or lower the signal
Summary of the method: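 HepG2 cells transiently transfected with cis-element-driven multiplex reporter units; 24 h compound exposure. Reporter mRNA quantified by RT-PCR, FAM-labelled fragments resolved by capillary electrophoresis; bidirectional fit versus DMSO baseline.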

[8] = ATG_AP_2_CIS: Attagene CIS-FACTORIAL HepG2 Assay for human Activator Protein 2 (AP-2) (AID 2282932); details: HepG2 AP-2 cis-reporter, Attagene transcription factor profiling; actives raise or lower the signal
Summary of the method: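 Read-out: fluorescent reporter mRNA via RT-PCR and capillary electrophoresis, 24 h post-dose in transiently transfected HepG2. Endogenous factors drive cis-promoter reporters; gain or loss of signal fitted bidirectionally against DMSO.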

[9] = ATG_BRE_CIS: Attagene CIS-FACTORIAL HepG2 Assay for human Bone Morphogenetic Protein (BMP) Response Element (BRE) (AID 2282933); details: HepG2 BMP response element reporter, Attagene transcription factor profiling; actives raise or lower the signal
Summary of the method: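 A HepG2 multiplex reporter system measured inducible reporter mRNA 24 h post-dosing. Detection: RT-PCR, 6-FAM primer extension, HpaI digestion, capillary electrophoresis. Activity fitted bidirectionally relative to DMSO.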

[10] = molecular target: Retinoic acid receptor alpha (Homo sapiens) (UniProt P10276); assay: ATG_DR5_RAR_CIS: Attagene CIS-FACTORIAL HepG2 Assay for human Retinoic Acid Receptor Alpha (RARE), DR5 submotif (AID 2282934); details: HepG2 Attagene cis-factorial RARE DR5 reporter, mRNA; actives raise or lower the signal;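 as to AC50: reporter responds to endogenous RAR alpha beta and gamma in HepG2 not RARA alone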
Summary of the method: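 After 24 h of chemical exposure, transiently transfected HepG2 cells were lysed for total RNA; the DR5-regulated reporter transcript was quantified via RT-PCR and capillary electrophoresis, with activity fitted bidirectionally against DMSO.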

[11] = molecular target: Transcription factor E2F1 (Homo sapiens) (UniProt Q01094); assay: ATG_E2F_CIS: Attagene CIS-FACTORIAL HepG2 Assay for human E2F Transcription Factor 1 (AID 2282935); details: HepG2 Attagene cis-reporter, E2F reporter RNA transcripts; actives raise or lower the signal
Summary of the method: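 Transient MRTU transfection of HepG2; 24 h compound exposure; RNA → oligo(dT) RT → PCR → FAM label → HpaI cut → CE fluorescence. Gain/loss of signal fit against DMSO.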

[12] = ATG_E_Box_CIS: Attagene CIS-FACTORIAL HepG2 Assay for human Enhancer Box (E-box) (AID 2282936); details: HepG2 E-box cis-reporter transcription, actives raise or lower the signal
Summary of the method: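 Transiently transfected HepG2, endogenous TF-driven reporters, 24 h dosing. Readout: RT-PCR plus capillary electrophoresis of fluorescent reporter fragments. Gain or loss of signal fitted bidirectionally against DMSO baseline.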

[13] = ATG_M_61_CIS: Attagene CIS-FACTORIAL HepG2 Assay for M61 Transcription Factor (Internal Marker) (AID 2282937); details: HepG2 Attagene CIS-FACTORIAL M61 internal marker reporter; actives raise or lower the signal
Summary of the method: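 HepG2 cells transiently transfected with cis-element-driven multiple reporter transcription units, dosed for 24 h. Reporter mRNA measured by RT-PCR, 6-FAM primer-extension labelling, HpaI digestion and capillary electrophoresis; bidirectional fit versus DMSO baseline.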

[14] = ATG_EGR_CIS: Attagene CIS-FACTORIAL HepG2 Assay for human Early Growth Response 1 (EGR1) (AID 2282938); details: HepG2 Attagene CIS-FACTORIAL EGR reporter mRNA; actives raise or lower the signal
Summary of the method: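 HepG2 cells transiently transfected with cis-promoter-driven multiplexed reporter transcription units; reporter mRNA measured 24 h after compound dosing by RT-PCR, 6-FAM primer extension, HpaI digestion and capillary electrophoresis. Bidirectional fit versus DMSO baseline.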

[15] = ATG_M_19_CIS: Attagene CIS-FACTORIAL HepG2 Assay for M19 Transcription Factor (Internal Marker) (AID 2282939); details: HepG2 Attagene CIS-FACTORIAL M19 internal marker reporter; actives raise or lower the signal
Summary of the method: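 Chemical-treated HepG2 (24 h) with MRTU constructs; reporter transcripts detected by fluorescent RT-PCR fragment analysis on capillary electrophoresis. Internal background marker, DMSO as baseline.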

[16] = ATG_ERE_CIS: Attagene CIS-FACTORIAL HepG2 Assay for Estrogen Response Element (ERE) (AID 2282940); details: HepG2 ERE cis-reporter, Attagene RNA transcript; actives raise or lower the signal
Summary of the method: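 Human liver cells (HepG2) bearing transiently transfected, promoter-regulated reporter units were exposed 24 h. Reporter mRNA induction was detected by capillary electrophoresis of labelled RT-PCR products and fitted bidirectionally to DMSO.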

[17] = ATG_Ets_CIS: Attagene CIS-FACTORIAL HepG2 Assay for human Erythroblast Transformation Specific (ETS) (AID 2282941); details: HepG2 ETS cis-reporter transcription, actives raise or lower the signal
Summary of the method: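 Endogenous transcription factor activity read as reporter mRNA via RT-PCR and capillary electrophoresis, with gain or loss fitted bidirectionally against DMSO. Human HepG2 liver cells, transiently transfected CIS reporter constructs, 24 h exposure.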

[18] = ATG_FoxO_CIS: Attagene CIS-FACTORIAL HepG2 Assay for human Forkhead box O (FoxO) (AID 2282943); details: HepG2 Attagene cis-reporter, FoxO element, mRNA; actives raise or lower the signal
Summary of the method: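 Transfected HepG2 reporter cells exposed to test chemical for 24 h; reporter RNA measured by reverse transcription, PCR and fluorescent capillary electrophoresis; curves fitted for increases and decreases against DMSO.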

[19] = ATG_GATA_CIS: Attagene CIS-FACTORIAL HepG2 Assay for human GATA Binding Protein (AID 2282944); details: HepG2 GATA cis-element reporter, Attagene multiplex mRNA; actives raise or lower the signal
Summary of the method: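 Transfected cis-reporter HepG2 cells were treated with chemicals for 24 hours. Total RNA was then converted to cDNA, amplified with reporter-specific primers and analysed by fluorescent capillary electrophoresis, using DMSO-treated wells as baseline.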

[20] = molecular target: Hepatocyte nuclear factor 3-beta (Homo sapiens) (UniProt Q9Y261); assay: ATG_FoxA2_CIS: Attagene CIS-FACTORIAL HepG2 Assay for human Forkhead box A2 (FOXA2) (AID 2282942); details: HepG2 cis-reporter transcription factor activity, 24 h; actives raise or lower the signal
Summary of the method: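 HepG2 cells transiently transfected with multiple cis-regulated reporter transcription units, dosed for 24 h. Reporter mRNA measured by RT-PCR, 6-FAM labelling, HpaI digestion and capillary electrophoresis; bidirectional fitting against DMSO baseline.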

Measured: AC50

Hepatocyte nuclear factor 3-beta (Homo sapiens), sequence (Q9Y261 whole entry, looked up): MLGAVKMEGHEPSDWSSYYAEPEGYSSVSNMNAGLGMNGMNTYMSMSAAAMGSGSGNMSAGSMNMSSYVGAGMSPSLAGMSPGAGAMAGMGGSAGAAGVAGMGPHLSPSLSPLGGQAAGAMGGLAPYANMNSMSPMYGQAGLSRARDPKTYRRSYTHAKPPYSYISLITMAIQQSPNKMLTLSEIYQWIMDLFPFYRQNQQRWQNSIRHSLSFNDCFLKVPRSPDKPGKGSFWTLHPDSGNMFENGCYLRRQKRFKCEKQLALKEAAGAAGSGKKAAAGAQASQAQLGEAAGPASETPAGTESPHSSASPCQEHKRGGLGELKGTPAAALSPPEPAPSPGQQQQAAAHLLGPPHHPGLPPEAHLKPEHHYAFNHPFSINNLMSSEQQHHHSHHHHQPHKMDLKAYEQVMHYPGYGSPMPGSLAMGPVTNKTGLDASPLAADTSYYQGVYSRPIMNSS
Transcription factor E2F1 (Homo sapiens), sequence (Q01094 whole entry, looked up): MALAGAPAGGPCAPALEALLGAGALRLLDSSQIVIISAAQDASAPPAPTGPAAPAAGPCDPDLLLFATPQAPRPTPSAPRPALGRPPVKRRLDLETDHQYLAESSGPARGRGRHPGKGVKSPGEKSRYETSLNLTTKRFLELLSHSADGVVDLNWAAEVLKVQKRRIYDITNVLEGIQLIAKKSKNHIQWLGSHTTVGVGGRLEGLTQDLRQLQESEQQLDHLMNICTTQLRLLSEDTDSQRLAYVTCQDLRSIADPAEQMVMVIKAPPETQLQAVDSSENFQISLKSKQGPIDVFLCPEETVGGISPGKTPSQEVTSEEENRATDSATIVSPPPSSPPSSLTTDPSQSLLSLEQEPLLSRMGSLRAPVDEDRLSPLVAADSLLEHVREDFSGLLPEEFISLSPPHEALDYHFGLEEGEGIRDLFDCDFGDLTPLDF
CCAAT/enhancer-binding protein beta (Homo sapiens), sequence (P17676 whole entry, looked up): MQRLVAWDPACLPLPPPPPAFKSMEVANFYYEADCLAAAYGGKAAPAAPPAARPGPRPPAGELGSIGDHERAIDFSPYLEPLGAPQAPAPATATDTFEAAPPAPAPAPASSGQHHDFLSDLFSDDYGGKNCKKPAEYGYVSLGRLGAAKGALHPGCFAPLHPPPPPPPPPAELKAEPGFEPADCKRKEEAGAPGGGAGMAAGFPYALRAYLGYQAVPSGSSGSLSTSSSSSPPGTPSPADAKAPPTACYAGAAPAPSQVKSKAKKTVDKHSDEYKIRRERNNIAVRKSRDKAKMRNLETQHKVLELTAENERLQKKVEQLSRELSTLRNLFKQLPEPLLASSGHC
Retinoic acid receptor alpha (Homo sapiens), sequence (P10276 whole entry, looked up): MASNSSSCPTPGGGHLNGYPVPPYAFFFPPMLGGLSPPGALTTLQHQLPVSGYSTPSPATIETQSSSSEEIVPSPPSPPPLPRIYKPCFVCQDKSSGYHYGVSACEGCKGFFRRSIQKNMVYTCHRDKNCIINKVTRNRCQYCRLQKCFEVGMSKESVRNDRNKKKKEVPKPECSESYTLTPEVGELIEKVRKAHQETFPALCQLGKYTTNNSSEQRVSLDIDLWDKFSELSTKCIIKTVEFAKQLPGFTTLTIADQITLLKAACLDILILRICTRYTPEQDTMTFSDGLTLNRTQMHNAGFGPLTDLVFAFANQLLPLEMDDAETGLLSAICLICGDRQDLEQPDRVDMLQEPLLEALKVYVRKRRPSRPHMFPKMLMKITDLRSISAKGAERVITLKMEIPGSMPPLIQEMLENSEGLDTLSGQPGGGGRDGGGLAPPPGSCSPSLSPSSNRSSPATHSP
Aryl hydrocarbon receptor (Homo sapiens), sequence (P35869 whole entry, looked up): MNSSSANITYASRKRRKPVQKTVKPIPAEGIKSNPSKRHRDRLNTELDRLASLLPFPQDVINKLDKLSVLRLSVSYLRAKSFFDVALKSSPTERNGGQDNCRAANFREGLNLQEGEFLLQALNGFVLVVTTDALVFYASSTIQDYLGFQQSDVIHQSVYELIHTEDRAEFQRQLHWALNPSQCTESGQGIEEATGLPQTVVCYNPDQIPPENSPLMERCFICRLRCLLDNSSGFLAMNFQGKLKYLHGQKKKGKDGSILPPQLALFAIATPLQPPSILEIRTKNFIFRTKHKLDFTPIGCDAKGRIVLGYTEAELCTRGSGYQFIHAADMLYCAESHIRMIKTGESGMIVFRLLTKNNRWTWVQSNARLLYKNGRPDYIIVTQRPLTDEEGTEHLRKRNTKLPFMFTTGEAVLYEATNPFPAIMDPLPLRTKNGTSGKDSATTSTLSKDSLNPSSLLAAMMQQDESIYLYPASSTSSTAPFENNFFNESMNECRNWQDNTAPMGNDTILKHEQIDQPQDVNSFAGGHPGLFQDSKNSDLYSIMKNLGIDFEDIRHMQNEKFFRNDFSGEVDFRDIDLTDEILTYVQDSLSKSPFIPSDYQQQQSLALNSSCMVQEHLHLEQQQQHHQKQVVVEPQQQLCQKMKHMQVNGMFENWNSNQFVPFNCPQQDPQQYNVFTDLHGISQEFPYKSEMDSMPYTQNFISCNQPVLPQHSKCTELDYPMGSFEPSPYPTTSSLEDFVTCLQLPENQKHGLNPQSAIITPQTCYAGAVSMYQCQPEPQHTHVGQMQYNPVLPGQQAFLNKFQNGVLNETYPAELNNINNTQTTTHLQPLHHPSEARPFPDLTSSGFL

NC(=O)N1C(=O)C(C(=O)c2cc(Cl)cs2)c2cc(F)c(Cl)cc21 (configuration not stated)
not listed: [20]
inactive: all other assays above

Oc1cc2ccccc2c2ccccc12
not listed: [16] | [20]
inactive: all other assays above

O=C(OCCOCCOC(=O)c1ccccc1)c1ccccc1
active: [6] 71.3 µM
not listed: [16] | [20]
inactive: all other assays above

CCC(=C(c1ccc(O)cc1)c1ccc(OCCN(C)C)cc1)c1ccccc1
inactive: [1] | [2] | [3] | [4] | [5] | [6] | [8] | [9] | [10] | [11] | [12] | [13] | [14] | [15] | [16] | [17] | [18] | [19]
active: [4] 5.22 µM and 7.1 µM | [5] 9.72 µM and 2.37 µM | [9] 10.5 µM | [10] 11.1 µM | [11] 10.8 µM | [12] 9.17 µM and 7.1 µM and 3.43 µM | [13] 11.7 µM | [14] 9.87 µM and 10.8 µM | [15] 10.7 µM | [19] 10.5 µM

Nc1cccc2c(N)cccc12
active: [6] 2.85 µM | [7] 77.7 µM
not listed: [16] | [20]
inactive: all other assays above

CC#C[C@]1(O)CC[C@H]2[C@@H]3CCC4=CC(=O)CCC4=C3[C@@H](c3ccc(N(C)C)cc3)C[C@@]21C
inactive: [1] | [2] | [3] | [4] | [6] | [7] | [8] | [10] | [11] | [12] | [13] | [15] | [17] | [18] | [19]
active: [2] 49.8 µM and 47.6 µM and 23.3 µM | [4] 56.9 µM | [5] 10.4 µM [middle of 4 runs] | [6] 6.86 µM and 5.91 µM | [7] 27.6 µM and 66.9 µM and 63.5 µM | [8] 25.7 µM | [9] 22.4 µM [middle of 4 runs] | [10] 7.96 µM | [14] 9.86 µM [middle of 4 runs] | [17] 8.92 µM

OC1CCCCC1
not listed: [16]
inactive: all other assays above

CC(C)(C)c1cc(C(C)(C)C)c(O)c(C(C)(C)C)c1
inactive: [1] | [2] | [3] | [4] | [5] | [6] | [8] | [9] | [11] | [12] | [13] | [14] | [15] | [17] | [18] | [19]
active: [4] 74.9 µM | [7] 76.4 µM and 27 µM

CCCCCCCCCCCCN1CCCC1=O
not listed: [16]
inactive: all other assays above
